Common to all, as to test: DAPPL (digital affinity profiling via proximity ligation, sequencing); 10 mM Tris-HCl pH 7.5, 50 mM NaCl, 1 mM DTT, 4% glycerol, room temperature, 30 min; GST-TFs on glutathione beads, 16-mer random dsDNA library, 0.1% formaldehyde crosslink after washing; high values mean tight binding
What all share (conditions): protein: recombinant; tags: N-terminal GST; dsDNA, one strand shown

For one experiment, the target named is T1, GABPA (Homo sapiens, UniProt Q06546 1-454).
T1 sequence: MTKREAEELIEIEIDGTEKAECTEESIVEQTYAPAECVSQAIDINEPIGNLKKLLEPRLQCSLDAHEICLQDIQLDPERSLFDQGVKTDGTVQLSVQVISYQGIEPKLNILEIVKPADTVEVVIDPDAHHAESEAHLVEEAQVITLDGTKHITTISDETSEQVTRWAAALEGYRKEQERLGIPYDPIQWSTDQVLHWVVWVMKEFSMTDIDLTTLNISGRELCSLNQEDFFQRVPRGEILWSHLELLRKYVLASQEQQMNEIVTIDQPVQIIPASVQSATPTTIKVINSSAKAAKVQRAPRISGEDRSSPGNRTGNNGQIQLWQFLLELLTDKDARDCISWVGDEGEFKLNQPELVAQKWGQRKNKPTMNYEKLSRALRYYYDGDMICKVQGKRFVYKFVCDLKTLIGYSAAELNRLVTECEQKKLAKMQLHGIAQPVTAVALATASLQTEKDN
In a few lines: (§1)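 Sequencing on an Illumina NextSeq500 followed washing, crosslinking with 0.1% formaldehyde, proximity ligation (BsaI/T4 ligase, 1 h, 37 °C) and PCR amplification of pools that had been incubated for 30 min at room temperature with 200 nmole of a random double-stranded 16-mer DNA library in Tris/NaCl/DTT/glycerol buffer. Each pool held DNA-barcoded human transcription factors, expressed in yeast as GST fusions and captured on glutathione beads, plus a tag-only sample. Binding signal is a hexamer's read frequency for a factor divided by its frequency in the tag-only sample.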

In the next experiment the target is T2, ERG (Homo sapiens, UniProt P11308 1-479).
T2 sequence: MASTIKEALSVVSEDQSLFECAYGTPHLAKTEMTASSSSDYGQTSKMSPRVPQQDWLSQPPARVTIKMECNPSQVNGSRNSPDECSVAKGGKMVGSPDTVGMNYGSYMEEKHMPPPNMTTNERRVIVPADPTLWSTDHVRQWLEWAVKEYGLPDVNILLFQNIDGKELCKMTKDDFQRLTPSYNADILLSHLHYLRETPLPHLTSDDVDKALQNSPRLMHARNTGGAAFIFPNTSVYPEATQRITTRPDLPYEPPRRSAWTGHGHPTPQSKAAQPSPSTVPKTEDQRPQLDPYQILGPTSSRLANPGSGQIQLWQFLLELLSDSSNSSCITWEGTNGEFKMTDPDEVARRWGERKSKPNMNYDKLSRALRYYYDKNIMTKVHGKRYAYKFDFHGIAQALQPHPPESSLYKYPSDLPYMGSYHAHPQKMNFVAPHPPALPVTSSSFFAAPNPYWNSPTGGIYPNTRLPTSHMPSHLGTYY
The essentials:
as §1

Another experiment concerns the target ELF1 (Homo sapiens, UniProt P32519 1-619). In a few lines:
as §1

For the next experiment, the target named is T3, EHF (Homo sapiens, UniProt Q9NZC4 1-300).
T3 sequence: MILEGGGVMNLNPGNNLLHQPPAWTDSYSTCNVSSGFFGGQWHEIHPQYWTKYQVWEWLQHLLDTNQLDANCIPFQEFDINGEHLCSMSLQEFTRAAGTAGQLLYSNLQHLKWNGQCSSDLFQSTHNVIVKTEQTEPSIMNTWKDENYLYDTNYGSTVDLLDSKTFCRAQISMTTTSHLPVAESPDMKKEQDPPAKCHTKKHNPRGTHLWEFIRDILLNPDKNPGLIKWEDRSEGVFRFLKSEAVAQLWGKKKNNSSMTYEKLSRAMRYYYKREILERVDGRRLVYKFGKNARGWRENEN
In a few lines:
as §1

A further experiment deals with SPIB (Homo sapiens, UniProt Q01892 1-262). The essentials: as §1
Chain of SPIB (Q01892 whole entry): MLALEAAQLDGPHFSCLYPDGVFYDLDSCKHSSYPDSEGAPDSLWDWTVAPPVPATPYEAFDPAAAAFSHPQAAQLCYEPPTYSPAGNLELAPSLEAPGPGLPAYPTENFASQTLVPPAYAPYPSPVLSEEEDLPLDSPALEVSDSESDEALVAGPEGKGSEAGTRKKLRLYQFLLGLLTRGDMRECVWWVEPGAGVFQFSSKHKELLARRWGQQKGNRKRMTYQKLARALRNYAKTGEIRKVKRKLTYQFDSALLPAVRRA
Another experiment concerns the target T4, ELK3 (Homo sapiens, UniProt P41970 1-407).
T4 sequence: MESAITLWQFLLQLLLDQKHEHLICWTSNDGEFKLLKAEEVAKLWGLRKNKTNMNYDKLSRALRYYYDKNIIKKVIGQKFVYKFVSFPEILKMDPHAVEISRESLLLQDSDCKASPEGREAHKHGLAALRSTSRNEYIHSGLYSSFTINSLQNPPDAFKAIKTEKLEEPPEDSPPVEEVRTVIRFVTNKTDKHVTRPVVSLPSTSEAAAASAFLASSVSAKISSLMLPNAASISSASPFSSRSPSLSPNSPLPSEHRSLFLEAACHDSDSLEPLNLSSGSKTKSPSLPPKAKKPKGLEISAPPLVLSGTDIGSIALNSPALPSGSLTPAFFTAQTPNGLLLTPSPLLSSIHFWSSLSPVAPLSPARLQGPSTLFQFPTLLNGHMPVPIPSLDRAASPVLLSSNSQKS
The essentials:
as §1

For another experiment, the target named is T5, SPIC (Homo sapiens, UniProt Q8N5J4 1-248).
T5 sequence: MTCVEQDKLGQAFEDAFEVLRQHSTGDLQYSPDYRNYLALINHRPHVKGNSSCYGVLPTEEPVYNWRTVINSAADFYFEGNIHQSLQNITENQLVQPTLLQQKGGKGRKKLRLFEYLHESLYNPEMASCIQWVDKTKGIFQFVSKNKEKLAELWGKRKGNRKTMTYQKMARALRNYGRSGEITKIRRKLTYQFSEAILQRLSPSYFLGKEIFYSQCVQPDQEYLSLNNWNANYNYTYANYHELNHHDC
The essentials:
as §1

In the next experiment the target is ELF4 (Homo sapiens, UniProt Q99607 1-663). In a few lines:
as §1

Another experiment deals with T6, ELK4 (Homo sapiens, UniProt P28324-2 1-405).
T6 sequence: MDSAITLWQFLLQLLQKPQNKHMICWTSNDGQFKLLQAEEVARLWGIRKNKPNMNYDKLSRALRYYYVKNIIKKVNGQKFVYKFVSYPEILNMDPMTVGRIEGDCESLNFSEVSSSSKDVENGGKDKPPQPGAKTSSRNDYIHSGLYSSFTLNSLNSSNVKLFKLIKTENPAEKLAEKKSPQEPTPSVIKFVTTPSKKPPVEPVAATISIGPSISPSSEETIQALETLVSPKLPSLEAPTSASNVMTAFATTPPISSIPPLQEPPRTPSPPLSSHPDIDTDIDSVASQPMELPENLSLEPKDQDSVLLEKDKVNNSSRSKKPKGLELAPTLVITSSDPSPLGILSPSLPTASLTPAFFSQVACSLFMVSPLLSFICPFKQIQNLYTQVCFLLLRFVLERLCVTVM
The essentials:
as §1

Another experiment concerns the target T7, ELF3 (Homo sapiens, UniProt P78545 1-371).
T7 sequence: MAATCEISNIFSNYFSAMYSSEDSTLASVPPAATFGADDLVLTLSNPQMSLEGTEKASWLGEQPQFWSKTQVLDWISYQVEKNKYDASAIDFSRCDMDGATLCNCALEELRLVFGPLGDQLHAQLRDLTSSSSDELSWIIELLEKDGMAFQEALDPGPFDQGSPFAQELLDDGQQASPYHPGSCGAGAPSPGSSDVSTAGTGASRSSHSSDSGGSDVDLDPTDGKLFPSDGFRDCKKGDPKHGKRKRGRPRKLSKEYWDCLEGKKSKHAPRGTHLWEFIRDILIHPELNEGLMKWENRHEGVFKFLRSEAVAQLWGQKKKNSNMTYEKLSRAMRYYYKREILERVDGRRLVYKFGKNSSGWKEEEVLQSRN
The essentials: as §1

Another experiment has as its target ETV1 (Homo sapiens, UniProt P50549 1-477). The essentials:
as §1

In another experiment the target is T8, ERF (Homo sapiens, UniProt P50548 1-548).
T8 sequence: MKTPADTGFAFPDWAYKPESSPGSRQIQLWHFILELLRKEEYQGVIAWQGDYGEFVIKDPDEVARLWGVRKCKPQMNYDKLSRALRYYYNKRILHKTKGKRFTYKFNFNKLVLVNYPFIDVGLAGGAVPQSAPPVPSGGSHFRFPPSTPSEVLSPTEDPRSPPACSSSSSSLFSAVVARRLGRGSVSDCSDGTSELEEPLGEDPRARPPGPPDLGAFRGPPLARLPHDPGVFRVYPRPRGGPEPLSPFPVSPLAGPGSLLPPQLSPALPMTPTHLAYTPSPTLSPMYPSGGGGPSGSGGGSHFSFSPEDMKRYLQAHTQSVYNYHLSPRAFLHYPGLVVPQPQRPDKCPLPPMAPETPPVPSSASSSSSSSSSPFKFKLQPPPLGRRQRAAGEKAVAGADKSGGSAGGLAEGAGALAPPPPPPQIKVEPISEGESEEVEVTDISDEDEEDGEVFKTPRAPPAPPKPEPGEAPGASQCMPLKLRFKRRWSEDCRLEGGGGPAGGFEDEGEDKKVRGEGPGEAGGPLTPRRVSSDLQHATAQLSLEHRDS
In a few lines: as §1

The target in another experiment is T9, ETV3L (Homo sapiens, UniProt Q6ZN32 1-361).
T9 sequence: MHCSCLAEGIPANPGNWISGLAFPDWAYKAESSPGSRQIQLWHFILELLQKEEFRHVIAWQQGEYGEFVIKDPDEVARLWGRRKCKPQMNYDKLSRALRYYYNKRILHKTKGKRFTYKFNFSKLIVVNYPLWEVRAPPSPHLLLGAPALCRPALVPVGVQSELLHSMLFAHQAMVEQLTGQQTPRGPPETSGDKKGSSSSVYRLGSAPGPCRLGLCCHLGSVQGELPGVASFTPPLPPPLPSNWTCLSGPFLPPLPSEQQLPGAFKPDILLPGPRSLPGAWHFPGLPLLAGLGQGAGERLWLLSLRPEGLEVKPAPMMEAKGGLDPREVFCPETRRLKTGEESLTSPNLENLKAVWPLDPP
In a few lines: as §1

The next experiment concerns the target T10, ETS2 (Homo sapiens, UniProt P15036 1-469).
T10 sequence: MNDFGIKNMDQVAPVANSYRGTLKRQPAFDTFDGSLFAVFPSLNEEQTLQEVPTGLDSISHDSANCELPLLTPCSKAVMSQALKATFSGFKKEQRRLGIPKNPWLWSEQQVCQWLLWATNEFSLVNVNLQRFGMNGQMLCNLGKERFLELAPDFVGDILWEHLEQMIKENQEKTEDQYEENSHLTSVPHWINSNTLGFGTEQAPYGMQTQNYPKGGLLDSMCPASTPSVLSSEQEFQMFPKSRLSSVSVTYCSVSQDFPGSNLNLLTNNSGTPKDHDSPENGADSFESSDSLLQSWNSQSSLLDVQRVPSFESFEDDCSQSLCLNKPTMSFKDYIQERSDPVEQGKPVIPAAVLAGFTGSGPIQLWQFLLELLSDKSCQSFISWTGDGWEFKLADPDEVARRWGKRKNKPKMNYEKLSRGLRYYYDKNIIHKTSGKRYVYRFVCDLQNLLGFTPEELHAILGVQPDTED
In a few lines:
as §1

In a further experiment the target is T11, SPDEF (Homo sapiens, UniProt O95238 1-335).
T11 sequence: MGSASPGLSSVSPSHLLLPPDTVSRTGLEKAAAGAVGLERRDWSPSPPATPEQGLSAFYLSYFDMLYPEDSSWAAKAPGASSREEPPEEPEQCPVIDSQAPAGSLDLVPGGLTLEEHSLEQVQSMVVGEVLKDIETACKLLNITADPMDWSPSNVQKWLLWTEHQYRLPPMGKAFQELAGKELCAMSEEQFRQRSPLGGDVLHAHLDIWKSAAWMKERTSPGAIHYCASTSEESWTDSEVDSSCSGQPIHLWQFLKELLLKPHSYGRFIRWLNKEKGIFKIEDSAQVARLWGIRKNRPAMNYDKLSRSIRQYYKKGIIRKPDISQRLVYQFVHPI
The essentials:
as §1

The next experiment has as its target T12, ETV7 (Homo sapiens, UniProt Q9Y603 1-341).
T12 sequence: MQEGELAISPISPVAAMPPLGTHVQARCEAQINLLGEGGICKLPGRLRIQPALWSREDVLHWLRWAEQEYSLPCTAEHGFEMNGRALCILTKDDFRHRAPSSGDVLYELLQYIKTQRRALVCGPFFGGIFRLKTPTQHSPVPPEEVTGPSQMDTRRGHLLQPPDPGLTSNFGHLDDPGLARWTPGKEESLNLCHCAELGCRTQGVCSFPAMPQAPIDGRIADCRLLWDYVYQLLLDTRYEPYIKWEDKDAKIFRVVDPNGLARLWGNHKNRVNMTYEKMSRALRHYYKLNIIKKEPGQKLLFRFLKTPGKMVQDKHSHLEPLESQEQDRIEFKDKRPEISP
The essentials:
as §1

The next experiment addresses T13, ETV3 (Homo sapiens, UniProt P41162-2 1-143).
T13 sequence: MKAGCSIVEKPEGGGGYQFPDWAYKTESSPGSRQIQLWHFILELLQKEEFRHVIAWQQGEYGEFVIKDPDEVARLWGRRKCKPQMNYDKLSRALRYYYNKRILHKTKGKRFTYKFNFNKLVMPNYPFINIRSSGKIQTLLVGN
In a few lines:
as §1

In the next experiment the target is ETV6 (Homo sapiens, UniProt P41212 1-452). The essentials: as §1
Chain of ETV6 (P41212 whole entry): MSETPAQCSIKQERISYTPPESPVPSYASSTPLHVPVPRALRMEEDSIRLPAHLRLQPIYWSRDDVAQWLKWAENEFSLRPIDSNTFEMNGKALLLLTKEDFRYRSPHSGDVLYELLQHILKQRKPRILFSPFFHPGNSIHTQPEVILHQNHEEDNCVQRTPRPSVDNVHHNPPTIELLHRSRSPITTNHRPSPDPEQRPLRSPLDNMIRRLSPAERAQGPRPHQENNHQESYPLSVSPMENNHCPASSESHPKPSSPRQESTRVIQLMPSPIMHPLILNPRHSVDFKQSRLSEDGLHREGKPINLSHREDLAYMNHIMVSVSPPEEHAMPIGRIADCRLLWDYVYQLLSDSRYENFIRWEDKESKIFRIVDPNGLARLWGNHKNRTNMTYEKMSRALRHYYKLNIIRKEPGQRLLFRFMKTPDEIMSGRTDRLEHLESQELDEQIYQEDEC

Chain of ETV1 (P50549 whole entry): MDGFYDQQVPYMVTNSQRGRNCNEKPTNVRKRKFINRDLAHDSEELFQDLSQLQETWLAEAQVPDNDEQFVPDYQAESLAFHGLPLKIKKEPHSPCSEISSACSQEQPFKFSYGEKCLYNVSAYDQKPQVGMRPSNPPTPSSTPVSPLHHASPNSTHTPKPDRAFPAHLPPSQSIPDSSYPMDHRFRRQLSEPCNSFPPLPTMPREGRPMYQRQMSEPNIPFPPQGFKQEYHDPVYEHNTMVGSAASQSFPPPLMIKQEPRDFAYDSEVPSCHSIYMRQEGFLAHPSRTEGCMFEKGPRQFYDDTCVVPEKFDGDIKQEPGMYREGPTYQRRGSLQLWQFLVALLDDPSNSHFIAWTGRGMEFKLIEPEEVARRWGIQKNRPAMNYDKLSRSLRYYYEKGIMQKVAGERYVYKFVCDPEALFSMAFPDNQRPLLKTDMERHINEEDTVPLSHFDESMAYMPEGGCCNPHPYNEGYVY
Chain of ELF4 (Q99607 whole entry): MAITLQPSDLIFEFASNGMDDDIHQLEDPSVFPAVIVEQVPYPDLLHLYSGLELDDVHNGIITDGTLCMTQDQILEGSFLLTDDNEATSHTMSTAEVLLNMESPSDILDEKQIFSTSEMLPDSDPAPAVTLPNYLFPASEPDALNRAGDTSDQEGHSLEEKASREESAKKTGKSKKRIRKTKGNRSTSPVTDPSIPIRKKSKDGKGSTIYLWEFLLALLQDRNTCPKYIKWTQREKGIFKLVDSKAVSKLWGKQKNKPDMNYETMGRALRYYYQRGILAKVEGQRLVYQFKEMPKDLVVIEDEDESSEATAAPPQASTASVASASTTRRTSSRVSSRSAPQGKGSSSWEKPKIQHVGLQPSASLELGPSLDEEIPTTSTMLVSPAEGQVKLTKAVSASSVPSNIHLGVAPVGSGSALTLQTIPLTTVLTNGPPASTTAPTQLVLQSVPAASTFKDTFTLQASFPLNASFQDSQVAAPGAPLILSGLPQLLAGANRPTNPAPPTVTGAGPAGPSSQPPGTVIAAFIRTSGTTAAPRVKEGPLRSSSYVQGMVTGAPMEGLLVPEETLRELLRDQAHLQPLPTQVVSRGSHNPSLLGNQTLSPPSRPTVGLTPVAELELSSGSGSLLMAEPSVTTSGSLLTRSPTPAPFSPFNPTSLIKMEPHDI
Chain of ELF1 (P32519 whole entry): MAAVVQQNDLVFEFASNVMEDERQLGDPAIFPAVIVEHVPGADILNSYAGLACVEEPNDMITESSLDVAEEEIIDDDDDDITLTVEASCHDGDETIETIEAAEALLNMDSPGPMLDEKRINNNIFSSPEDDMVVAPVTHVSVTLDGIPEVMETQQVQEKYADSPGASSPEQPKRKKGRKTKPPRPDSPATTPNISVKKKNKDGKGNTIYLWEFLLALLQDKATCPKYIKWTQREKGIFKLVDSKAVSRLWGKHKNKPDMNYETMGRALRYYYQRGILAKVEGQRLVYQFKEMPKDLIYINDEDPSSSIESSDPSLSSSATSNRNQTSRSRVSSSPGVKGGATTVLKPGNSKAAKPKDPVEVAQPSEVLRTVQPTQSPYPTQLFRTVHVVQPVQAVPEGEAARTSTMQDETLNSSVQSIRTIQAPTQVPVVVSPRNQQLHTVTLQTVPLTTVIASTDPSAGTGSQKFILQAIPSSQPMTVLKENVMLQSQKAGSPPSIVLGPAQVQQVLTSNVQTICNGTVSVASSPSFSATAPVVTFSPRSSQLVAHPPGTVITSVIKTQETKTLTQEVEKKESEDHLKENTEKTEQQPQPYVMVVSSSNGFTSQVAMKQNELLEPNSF

In the case of TTGCCA, the binding signal was 1.13 fold enrichment (6-mer frequency, TF over GST control) in the experiment with GABPA; 1.08 fold enrichment (6-mer frequency, TF over GST control) in the experiment with ERG; 1.03 fold enrichment (6-mer frequency, TF over GST control) with ELF1; 1.12 fold enrichment (6-mer frequency, TF over GST control) with EHF; 1.02 fold enrichment (6-mer frequency, TF over GST control) with SPIB; 1.05 fold enrichment (6-mer frequency, TF over GST control) with ELK3. The binding signal with SPIC was 1.16 fold enrichment (6-mer frequency, TF over GST control); with ELF4, 1.07 fold enrichment (6-mer frequency, TF over GST control); with ELK4, 1.15 fold enrichment (6-mer frequency, TF over GST control); with ELF3 it was 1.17 fold enrichment (6-mer frequency, TF over GST control); in the experiment with ETV1 it was 1.06 fold enrichment (6-mer frequency, TF over GST control); in the experiment with ERF, 1.23 fold enrichment (6-mer frequency, TF over GST control). Further, the binding signal with ETV3L was 1 fold enrichment (6-mer frequency, TF over GST control); with ETS2, 1.05 fold enrichment (6-mer frequency, TF over GST control); in the experiment with SPDEF it was 1.14 fold enrichment (6-mer frequency, TF over GST control); with ETV7, 1.03 fold enrichment (6-mer frequency, TF over GST control); in the experiment with ETV3, 1.12 fold enrichment (6-mer frequency, TF over GST control); with ETV6, 1.06 fold enrichment (6-mer frequency, TF over GST control).

For the origin of these results see publication PMC7862700, “An all-to-all approach to the identification of sequence-specific readers for epigenetic DNA modifications on cytosine”.
